Experimental data as given in the supplement of paper PMC8728848.
Many of the other results were omitted from the sample, so the strongest signals are more common in it than they were.

B1: F4 (Escherichia coli), A0A6L9DDF0 (protein)
chain: MKKTLIALALAASAVSGMAHAWTSGDFNGTVDIGGSIDATNYRQKWEWEVGTGLNGFYNALSELTNNDTKLTITVTGNKPILLGRTKEAFVTPTAGGWGGIPQIAFTDYKGAPVELKNPDGETNKGLAYFVLPMKNADGTEAGSVRVNASYAGAVVEKTSDSSAKLFSAYAGEVIRIFNGGLPVNVTQSELQSGVAAADRTALFGSLGKADLVAQFQAVIPGATVTDGTSSEHCTMRLLASAAYALGIADGQTIEATFNQAVTTSTQWSAPLNVAITYY
B2: LKITALY (Gibberella zeae) (protein)
chain: MGNFHESSNNIWLEDGHILHAECGNGEGDYVESTLDLDYYIGNDDGSFSWGGENFSGSASNITLDIEGDDNIPVLRAELNPMDGDPVEANVNLSERIGNDCGTLIFLA

Tests used:
Test in all cases: glycan array binding signal (z-score within array); higher = stronger binding
Conditions in all cases: glycan notation: IUPAC condensed, linker removed
[1] = biological target: Fuc(a1-2)Gal(b1-3)GalNAc
How it was run: (§1)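 The binding signal is a Z-score computed within each array. Data were drawn from 3228 arrays in the Consortium for Functional Glycomics database, restricted to those with a known protein sequence. Scores were averaged over arrays of the same protein sequence at different concentrations or buffers, and over linkers, and negative values can be taken as non-binding.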

[2] = biological target: Fuc(a1-2)[Gal(a1-3)]Gal(b1-4)Glc
How it was run: as §1

[3] = biological target: Fuc(a1-2)[GalNAc(a1-3)]Gal
How it was run: as §1

[4] = biological target: Fuc(a1-2)[GalNAc(b1-3)]Gal
How it was run: as §1

[5] = biological target: Fuc(a1-3)GlcNAc
How it was run: as §1

[6] = biological target: Gal(a1-2)Gal
How it was run: as §1

[7] = biological target: Gal(b1-3)[Fuc(a1-4)]GlcNAc(b1-3)Gal(b1-4)GlcNAc
How it was run: as §1

[8] = biological target: Gal(b1-4)GlcNAc
How it was run: as §1

[9] = biological target: Gal(b1-4)GlcNAc(b1-3)Gal(b1-4)Glc
How it was run: as §1

[10] = biological target: Gal(b1-4)GlcNAc(b1-3)Gal(b1-4)GlcNAc
How it was run: as §1

[11] = biological target: Gal4S6S(b1-4)GlcNAc
How it was run: as §1

[12] = biological target: Gal6S(b1-4)Glc
How it was run: as §1

[13] = biological target: Gal6S(b1-4)GlcNAc
How it was run: as §1

[14] = biological target: GlcNAc(b1-3)Gal(b1-4)Glc
How it was run: as §1

[15] = biological target: Man(a1-2)Man(a1-3)[Man(a1-2)Man(a1-6)]Man
How it was run: as §1

[16] = biological target: Man(a1-2)Man(a1-3)[Man(a1-2)Man(a1-6)]Man(a1-6)[Man(a1-2)Man(a1-2)Man(a1-3)]Man(b1-4)GlcNAc(b1-4)GlcNAc
How it was run: as §1

[17] = biological target: Neu5Ac(a2-3)Gal(b1-3)[Neu5Ac(a2-6)]GalNAc
How it was run: as §1

[18] = biological target: Neu5Ac(a2-3)Gal(b1-4)GlcNAc(b1-2)Man(a1-3)[Neu5Ac(a2-3)Gal(b1-4)GlcNAc(b1-2)Man(a1-6)]Man(b1-4)GlcNAc(b1-4)GlcNAc
How it was run: as §1

[19] = biological target: Neu5Ac(a2-3)Gal(b1-4)GlcNAc(b1-3)Gal(b1-4)GlcNAc(b1-3)Gal(b1-4)GlcNAc
How it was run: as §1

[20] = biological target: Neu5Ac(a2-3)Gal(b1-4)[Fuc(a1-3)]GlcNAc
How it was run: as §1

[21] = biological target: Neu5Ac(a2-3)Gal(b1-4)[Fuc(a1-3)]GlcNAc(b1-3)Gal(b1-4)GlcNAc
How it was run: as §1

[22] = biological target: Neu5Ac(a2-3)Gal(b1-4)[Fuc(a1-3)]GlcNAc(b1-3)Gal(b1-4)[Fuc(a1-3)]GlcNAc(b1-3)Gal(b1-4)[Fuc(a1-3)]GlcNAc
How it was run: as §1

[23] = biological target: Neu5Ac(a2-3)Gal6S(b1-4)GlcNAc
How it was run: as §1

[24] = biological target: Neu5Ac(a2-3)GalNAc
How it was run: as §1

[25] = biological target: Neu5Ac(a2-6)Gal(b1-4)GlcNAc(b1-3)Gal(b1-4)[Fuc(a1-3)]GlcNAc(b1-3)Gal(b1-4)[Fuc(a1-3)]GlcNAc
How it was run: as §1

[26] = biological target: Neu5Ac(a2-6)Gal(b1-4)GlcNAc6S
How it was run: as §1

[27] = biological target: Fuc(a1-2)Gal(b1-4)GlcNAc(b1-3)Gal(b1-4)GlcNAc
How it was run: as §1

[28] = biological target: Gal(a1-3)Gal
How it was run: as §1

[29] = biological target: Gal(a1-6)Glc
How it was run: as §1

[30] = biological target: Gal(b1-3)GalNAc(b1-4)Gal(b1-4)Glc
How it was run: as §1

[31] = biological target: Gal(b1-4)Glc
How it was run: as §1

[32] = biological target: Gal(b1-4)GlcNAc(b1-6)Gal(b1-4)GlcNAc(b1-6)GalNAc
How it was run: as §1

[33] = biological target: Gal3S(b1-3)GlcNAc
How it was run: as §1

[34] = biological target: Gal3S(b1-4)Glc6S
How it was run: as §1

[35] = biological target: Gal3S6S(b1-4)GlcNAc6S
How it was run: as §1

[36] = biological target: Man(a1-3)[Man(a1-6)]Man(a1-6)[Man(a1-3)]Man(b1-4)GlcNAc(b1-4)GlcNAc
How it was run: as §1

[37] = biological target: Neu5Gc(a2-3)Gal(b1-3)[Fuc(a1-4)]GlcNAc
How it was run: as §1

[38] = biological target: Neu5Gc(a2-3)Gal(b1-4)GlcNAc
How it was run: as §1

| Binder | glycan array binding signal (z-score) [1] | glycan array binding signal (z-score) [2] | glycan array binding signal (z-score) [3] | glycan array binding signal (z-score) [4] | glycan array binding signal (z-score) [5] | glycan array binding signal (z-score) [6] | glycan array binding signal (z-score) [7] | glycan array binding signal (z-score) [8] | glycan array binding signal (z-score) [9] | glycan array binding signal (z-score) [10] | glycan array binding signal (z-score) [11] | glycan array binding signal (z-score) [12] | glycan array binding signal (z-score) [13] | glycan array binding signal (z-score) [14] | glycan array binding signal (z-score) [15] | glycan array binding signal (z-score) [16] | glycan array binding signal (z-score) [17] | glycan array binding signal (z-score) [18] | glycan array binding signal (z-score) [19] | glycan array binding signal (z-score) [20] | glycan array binding signal (z-score) [21] | glycan array binding signal (z-score) [22] | glycan array binding signal (z-score) [23] | glycan array binding signal (z-score) [24] | glycan array binding signal (z-score) [25] | glycan array binding signal (z-score) [26] | glycan array binding signal (z-score) [27] | glycan array binding signal (z-score) [28] | glycan array binding signal (z-score) [29] | glycan array binding signal (z-score) [30] | glycan array binding signal (z-score) [31] | glycan array binding signal (z-score) [32] | glycan array binding signal (z-score) [33] | glycan array binding signal (z-score) [34] | glycan array binding signal (z-score) [35] | glycan array binding signal (z-score) [36] | glycan array binding signal (z-score) [37] | glycan array binding signal (z-score) [38] |
| --- | --- | --- | --- | --- | --- | --- | --- | --- | --- | --- | --- | --- | --- | --- | --- | --- | --- | --- | --- | --- | --- | --- | --- | --- | --- | --- | --- | --- | --- | --- | --- | --- | --- | --- | --- | --- | --- | --- |
| B1 | -0.145 | -0.191 | -0.144 | -0.33 | -0.164 | -0.128 | -0.232 | -0.137 | -0.276 | -0.397 | 0.285 | -0.213 | 1.48 | 8.86 | 0.052 | -0.311 | -0.291 | -0.209 | -0.282 | 2.09 | -0.176 | -0.185 | -0.21 | -0.397 | 2.24 | -0.382 |  |  |  |  |  |  |  |  |  |  |  |  |
| B2 | -0.361 |  | -0.347 | -0.36 |  |  | -0.337 |  |  |  |  |  |  |  |  |  |  |  | 3.85 |  |  |  |  |  |  |  | -0.364 | -0.354 | -0.352 | -0.358 | -0.357 | -0.342 | 4.13 | 2.82 | 3.55 | -0.347 | -0.358 | 3.69 |
